Measurements taken from PubChem BioAssay (Tox21).
Inconclusive results are not listed. Entries that show only a call come without a potency. Calls of active or inactive are those of the source. Calls follow the shape of the dose curve; as a rule, active = well fitted inhibition curve with a large enough effect in the repeat runs; inconclusive = weak or mixed curves; inactive = flat fitted curve, though single readings scatter.

Biological target: Voltage-gated inwardly rectifying potassium channel KCNH2 (Homo sapiens) (UniProt Q12809)
Assay: Human Ether-a-go-go-Related Gene (hERG) channel small molecule antagonists: fluorescence cell-based qHTS assay (AID 1671200); also: nearly all actives have a fitted effect of over 50% in size
Conditions: hERG-U2OS cells, FluxOR thallium flux fluorescence; series mostly up to 76.8 µM
Text: National Center for Advancing Translational Sciences [NCATS]
U.S. Environmental Protection Agency [EPA]
National Institutes of Environmental Health Sciences [NIEHS]
National Toxicology Program [NTP]
U.S. Food and Drug Administration [FDA]
Mutations in the hERG channel cause Long QT (LQT) syndrome. LQT syndrome is a cardiac disorder which can cause ventricle arrhythmia and sudden death. Additionally, compounds which block the hERG channel can cause acquired LQT syndrome. Several FDA approved drugs have been removed from the market due to their hERG blocking activity. A cell-based hERG channel inhibition assay can be used to screen chemical compounds that inhibit hERG channel. This assay measures hERG channel activity using thallium ions as surrogate ions to measure potassium into the cells.
Tox21 Assay Protocol Summary:
hERG-U2OS cells were resuspended in culture medium and dispensed into 1536-well, black wall/clear-bottom plates at 1000cells/well/3uL using a Multidrop Combi dispenser (Thermo Fisher, Waltham, MA). After plates were incubated at 37 C overnight, 3 uL of Loading Buffer provided by FluxOR II Potassium Ion Channel Assay kit (Thermo, Carlsbad, CA) was added to each well. The assay plates were then incubated at room temperature in the dark for 1h. […] After the assay plates were incubated at room temperature for 10 min, 1 uL of Stimulus Buffer provided by FluxOR II Potassium Ion Channel Assay kit was added into each well and fluorescence intensity (480nm excitation/540nm emission) was continuously measured for 2 min at 1 second intervals using a Functional Drug Screening System (FDSS) 7000EX kinetic plate reader (Hamamatsu, Japan).
Potency is read from the fitted curve at half-maximal effect.

Sequence of Voltage-gated inwardly rectifying potassium channel KCNH2 (Homo sapiens) (Q12809 whole entry, looked up): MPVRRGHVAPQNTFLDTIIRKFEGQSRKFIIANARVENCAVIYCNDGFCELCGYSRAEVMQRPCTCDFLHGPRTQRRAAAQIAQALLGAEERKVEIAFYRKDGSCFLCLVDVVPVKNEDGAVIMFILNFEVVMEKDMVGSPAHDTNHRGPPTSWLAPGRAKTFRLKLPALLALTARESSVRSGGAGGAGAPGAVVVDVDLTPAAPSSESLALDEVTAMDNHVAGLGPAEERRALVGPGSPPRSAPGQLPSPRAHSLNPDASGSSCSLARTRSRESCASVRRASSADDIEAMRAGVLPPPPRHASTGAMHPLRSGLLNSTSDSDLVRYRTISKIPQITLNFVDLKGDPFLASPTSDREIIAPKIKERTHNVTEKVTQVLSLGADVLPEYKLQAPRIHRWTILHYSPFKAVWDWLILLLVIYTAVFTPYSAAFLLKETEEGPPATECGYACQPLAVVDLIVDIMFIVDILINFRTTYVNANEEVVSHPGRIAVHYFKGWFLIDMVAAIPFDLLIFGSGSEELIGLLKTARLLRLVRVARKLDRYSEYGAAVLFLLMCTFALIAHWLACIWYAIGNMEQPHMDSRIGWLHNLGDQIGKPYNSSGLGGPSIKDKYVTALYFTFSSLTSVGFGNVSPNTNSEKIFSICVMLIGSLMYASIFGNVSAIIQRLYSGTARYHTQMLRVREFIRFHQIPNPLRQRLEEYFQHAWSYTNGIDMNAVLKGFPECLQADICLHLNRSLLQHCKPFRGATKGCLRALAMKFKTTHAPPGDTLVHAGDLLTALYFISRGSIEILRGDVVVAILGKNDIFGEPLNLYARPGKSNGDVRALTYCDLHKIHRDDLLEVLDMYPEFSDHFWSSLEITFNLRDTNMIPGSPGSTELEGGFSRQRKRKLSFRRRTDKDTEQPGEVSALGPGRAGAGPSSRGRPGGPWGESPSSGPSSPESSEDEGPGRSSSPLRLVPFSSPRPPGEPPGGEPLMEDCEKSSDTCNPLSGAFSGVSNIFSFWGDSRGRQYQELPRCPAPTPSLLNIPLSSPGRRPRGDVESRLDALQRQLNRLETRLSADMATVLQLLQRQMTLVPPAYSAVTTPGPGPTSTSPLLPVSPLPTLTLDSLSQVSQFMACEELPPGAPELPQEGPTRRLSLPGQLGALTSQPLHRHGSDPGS

| Compound | Potency |
| --- | --- |
| O=[N+]([O-])c1cccc2cccnc12 | inactive |
| NC(=O)O | inactive |
| ClC(Cl)Br | inactive |
| Oc1c(Cl)cccc1Cl | inactive |
| CCCCP(CCCC)CCCC | inactive |
| CCS(=O)(=O)C(C)(C)S(=O)(=O)CC | inactive |
| CC(=O)C(Cl)Cl | inactive |
| [Cl][Sn]([Cl])([Cl])[Cl] | inactive |
| CCOP(=S)(OCC)SCSP(=S)(OCC)OCC | inactive |
| ClCCOCOCCCl | inactive |
| Cc1nnc2n1-c1sc(CCC(=O)N3CCOCC3)cc1C(c1ccccc1Cl)=NC2 | inactive |
| CCN(CC)CCOC(=O)C(C)(c1ccccc1)c1ccccc1 | 10.7 µM (active) |
| COC(=O)C1=CCCN(C)C1 | inactive |
| Fc1ccc(C2(Cn3cncn3)OC2c2ccccc2Cl)cc1 (stereo not given) | inactive |
| C=CCC1=C(C)[C@@H](OC(=O)[C@@H]2[C@@H](C=C(C)C)C2(C)C)CC1=O | 21.9 µM (active) |
| O=CNC(N1CCN(C(NC=O)C(Cl)(Cl)Cl)CC1)C(Cl)(Cl)Cl (stereo not given) | inactive |
| N#CCBr | inactive |
| CC1(C)C(=O)NC(=O)NC1=O | inactive |
| CCCSC(=O)N(CCC)CCC | inactive |
| CNC(=O)Oc1ccc(N(C)C)c(C)c1 | inactive |

| Compound | Potency |
| --- | --- |
| COc1cc(C[C@@H](C)N)c(OC)cc1C | inactive |
| N#CC(CCc1ccc(Cl)cc1)(Cn1cncn1)c1ccccc1 (stereo not given) | 21.9 µM (active) |
| C#C[C@]1(O)C=C[C@H]2[C@@H]3CCC4=CC(=O)CC[C@@H]4[C@H]3CC[C@@]21CC | inactive |
| N#CC(O)c1ccccc1 (stereo not given) | inactive |
| C[N+](C)=CCl | inactive |
| Cc1nc(N)nc(N)n1 | inactive |
| CCC#N | inactive |
| CNC(=O)Oc1c(C(C)(C)C)cc(C)cc1C(C)(C)C | inactive |
| C=CC1CC=CCC1 (stereo not given) | inactive |
| CC1=NNC(=O)N(/N=C/c2cccnc2)C1 | inactive |
| COC(=O)c1c(C(F)F)nc(C(F)(F)F)c(C2=NCCS2)c1CC(C)C | inactive |
| O=C(NCO)NCO | inactive |
| Clc1ccccc1N1CCNCC1 | inactive |
| O=C(CCCN1CCC(n2c(=O)[nH]c3ccccc32)CC1)c1ccc(F)cc1 | 1.51 µM (active) |
| CNNC | inactive |
| N#Cc1c(Cl)cccc1Cl | inactive |
| CCOC(=O)CP(=O)(OCC)OCC | inactive |
| COC(=O)c1ccccc1S(=O)(=O)NC(=O)N(C)c1nc(C)nc(OC)n1 | inactive |
| CCCCOP(=O)(O)OCCCC | inactive |
| CC(C)CC#N | inactive |
